# In PubChem BioAssay (NCI):
# This is part of a sample that, as a whole, favours compounds with a hit. Of some 83,000 tested, about 20% had one in any assay.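 Treatment: one concentration, 48 hours, 96-well format. Scoring: percent growth, with anything below 10 considered active.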 The source made the active and inactive calls.
# System: HL-60(TB) leukemia
# Assay: NCI-60 one-dose screen, 48 h (100 = growth as untreated, 0 = no growth, -100 = all killed)
# Conditions: 10 µM unless noted
row,SMILES,growth
1,S=C(Nc1ccc(Cl)cc1)Nc1ccc(Cl)cc1 (tested in a mixture with another compound),8.57% (active)
2,COc1cc2nc(Nc3cccc(C(=O)O)c3)nc(N)c2cc1OC,109% (inactive)
3,NC(N)=Nc1cc2ccccc2c2ccccc12,46.4% (inactive)
4,COc1cc(/C=C2\C(=O)N(CCCCn3c4ccccc4c(=O)c4ccccc43)c3ccccc32)cc(OC)c1O,53.5% (inactive)
5,Clc1ccc(N2CCN(CCCN3CCN(c4cccc(Cl)c4)CC3)CC2)cc1,17% (inactive)
6,COc1cc2nccc(Oc3ccc(NC(=O)Nc4cc(C)on4)c(Cl)c3)c2cc1OC,9.48% (active)
7,CC(C)(C)OC(=O)NCc1cccc(N=C=S)c1,-24% (active)
8,COc1cc(/C(=C2/O[C@@H]([C@H]3COC(C)(C)O3)[C@H]3OC(C)(C)O[C@@H]23)c2ccc3c(c2)OCO3)cc(OC)c1OC,86.1% (inactive)
9,CCOC(=O)CNC1=C(Cl)C(=O)N(Cc2ccc(Cl)cc2)C1=O,105% (inactive)
10,O=C1c2cccc(NCCN=Cc3ccccc3O)c2C(=O)c2c(NCCN=Cc3ccccc3O)cccc21,31.6% (inactive)
11,Nc1nc(Cl)cc(Cl)n1,74.2% (inactive)
12,CCc1c(Nc2ccc(C)cc2)[nH]c(N)nc1=S,99.8% (inactive)
13,COC(=O)[C@H](C(C)C)n1c(=O)c2cc(OC)c(OC)cc2c2cnc3[nH]ccc3c21,16.1% (inactive)
14,C[N+]1(CCc2ccccc2)CCC(CCC2CC[N+](C)(CCc3ccccc3)CC2)CC1 (stereo not given),105% (inactive)
15,Cn1c2c(c3ccc(Cl)c(Cl)c31)C(C#N)C(C)(C)NC2=O (stereo not given),69.3% (inactive)
16,CC(=O)c1cc2c(N)c(C(=O)Nc3cccc(Cl)c3)sc2nc1C,48.9% (inactive)
17,COc1ccc(C(c2ccc(OCCN(C)C)cc2)c2cc3ccccc3c3ccccc23)cc1 (stereo not given),3.59% (active)
18,Cc1cccc(N2CCN(C(=S)c3ccc4c(c3)OCO4)CC2)c1,-20% (active)
19,O=C1N=c2ccccc2=C1c1sc(=Nc2ccccc2)n(Nc2ccccc2)c1O,97.5% (inactive)
20,CC(C)OC(C(=O)O)c1ccccc1 (stereo not given),129% (inactive)

row,SMILES,growth
1,O=C(NCCNc1nccc(-c2c(-c3cccc(F)c3)nc3sccn23)n1)c1ccc(Cl)cc1,99.1% (inactive)
2,Cc1cc(N2CCN(C)CC2)nc(NC2CCCC(Nc3ccnc4cc(Cl)ccc34)C2)n1 (stereo not given),-64.9% (active)
3,COc1ccc(-c2csc(NC(=O)Nc3nc(-c4ccc(OC)cc4)cs3)n2)cc1,80.6% (inactive)
4,Cc1cc(Cl)ccc1Nc1nc(C(F)(F)F)ccc1C(=O)N/N=C/c1cccc(O)c1,4.08% (active)
5,COC(=O)[C@H](Cc1cn(C)cn1)NC(=O)[C@H](CC(=O)OCc1ccccc1)NC(=O)Nc1cc(C(F)(F)F)cc(C(F)(F)F)c1,-68.9% [100 µM] (active)
6,O=C(O)CCCn1c(SCc2c(Cl)cccc2Cl)nc2ccsc2c1=O,-4.86% (active)
7,CN1C(=O)N2CN3CCCN(C3)CN3C(=S)NC1C23 (stereo not given),99.8% (inactive)
8,O=C1/C(=C/c2cn(-c3ccccc3)nc2-c2ccccc2)SC(=S)N1C1CCCCC1,116% (inactive)
9,CCN1CCN(C(=O)[C@@]2(C)CC[C@]3(C)CC[C@]4(C)C(=CC(=O)[C@@H]5[C@@]6(C)CC[C@H](OC7C[C@@H](O)[C@@H](O)C(C)O7)C(C)(C)[C@@H]6CC[C@]54C)[C@@H]3C2)CC1 (stereo not given in full),-57.2% (active)
10,CN(C)CCC1(c2ccccc2)CCN(C)C1=O (stereo not given),109% (inactive)
11,Cc1ccc(Cl)cc1NC(=O)CCl,33% (inactive)
12,CC(C)c1ccc2nc3ccc(C(=O)NCCN4CCN(c5ccccc5)CC4)cn3c(=O)c2c1,74.9% (inactive)
13,Cc1c2cnccc2c(C)c2c1c1cc(O)ccc1n2C(C)C,0.765% (active)
14,C=CC(C)(O)CCC1C(=C)CCC2C(C)(C)CCCC12C (stereo not given),82.1% (inactive)
15,Cc1ncc(-c2ccoc2)c(NC2CCCCCC2)n1,96.1% (inactive)
16,O=C(Nc1ccc(NC(=O)c2cc(=O)[nH]c3ccccc23)cc1)Nc1cccc(C(F)(F)F)c1,99.8% (inactive)
17,COc1ccc(-c2ccc(-c3ccc(-c4ccc(C(=N)N)cc4)s3)s2)cc1OC,99.1% (inactive)
18,Cc1cc2ccccc2c2cc3ccccc3cc12,49.4% (inactive)
19,O=C1/C(=C/c2ccccc2)CN(CCC(=O)N2C/C(=C\c3ccccc3)C(=O)/C(=C/c3ccccc3)C2)C/C1=C\c1ccccc1,48% (inactive)
20,O=C1c2cccnc2C(=O)c2c1c(C(=O)OCCCN1CCCCC1)c1ccccn21,-21.6% (active)
